Inconclusive results are not listed. The source holds several records for some structures; these can differ, active in one and inactive in another. Calls of active or inactive are those of the source. How the source made its calls, unless noted: active means hit-call score of the fitted dose curve at least 0.9, where 1 is the maximum; inactive means score below 0.9.
Experiments:
[1] = ATG_TCF_b_cat_CIS: Attagene CIS-FACTORIAL HepG2 Assay for human T-Cell-Factor with beta-catenin (TCF/b-cat) (AID 2282965); details: HepG2 TCF/beta-catenin cis-reporter transcription, actives raise or lower the signal
Method in brief: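 HepG2 cells transiently transfected with cis-promoter-driven multiplexed reporter units; reporter mRNA measured 24 h after dosing by RT-PCR, FAM labelling, HpaI digestion and capillary electrophoresis. Bidirectional fitting relative to DMSO baseline.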

[2] = ATG_TAL_CIS: Attagene CIS-FACTORIAL HepG2 Assay for human TAL Basal Promoter (AID 2282966); details: HepG2 Attagene cis-factorial TAL promoter reporter; actives raise or lower the signal;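 further: background control endpoint measuring basal TAL promoter reporter mRNA not a specific factor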
Method in brief: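 Readout: reporter mRNA, fluorescence by CE. System: HepG2, transient multi-reporter transfection, endogenous TF activity. Exposure: 24 h. Analysis: bidirectional, DMSO-normalized; background control.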

[3] = ATG_TGFb_CIS: Attagene CIS-FACTORIAL HepG2 Assay for human Transforming Growth Factor (TGF) (AID 2282967); details: HepG2 Attagene CIS TGFb reporter, mRNA transcription; actives raise or lower the signal
Method in brief: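 Transcript-level reporter readout: HepG2 transfectants, 24 h exposure, RNA to cDNA, reporter-specific PCR, fluorescent primer extension, capillary sizing against ROX standards. Gain- or loss-of-signal relative to DMSO.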

[4] = ATG_VDRE_CIS: Attagene CIS-FACTORIAL HepG2 Assay for human Vitamin D Receptor Element (VDRE) (AID 2282968); details: HepG2 VDRE cis-reporter transcription, actives raise or lower the signal
Method in brief: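 Transiently transfected HepG2 cells carrying cis-regulated reporter transcription units were exposed for 24 h. Reporter mRNA was measured by RT-PCR with fluorescent labelling and capillary electrophoresis, and fitted in both directions against DMSO.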

[5] = molecular target: Estrogen receptor (Homo sapiens) (UniProt P03372); assay: ATG_ERa_TRANS: Attagene TRANS-FACTORIAL HepG2 Assay for human Estrogen Receptor alpha (ERa) (AID 2282970; active means hit-call score of the fitted dose curve at least 0.9, where 1 is the maximum); details: HepG2 Attagene TRANS ERa GAL4 reporter, mRNA
Method in brief: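 Transactivation via ERa-Gal4 chimera in HepG2; 24 hour incubation; reporter mRNA detected by fluorescence RT-PCR and capillary electrophoresis.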

[6] = molecular target: Steroid hormone receptor ERR1 (Homo sapiens) (UniProt P11474); assay: ATG_ERRa_TRANS: Attagene TRANS-FACTORIAL HepG2 Assay for human Estrogen-Related Receptor alpha (ERRa) (AID 2282971; active means hit-call score of the fitted dose curve at least 0.9, where 1 is the maximum); details: HepG2 Attagene TRANS reporter, ERRa transactivation
Method in brief: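 HepG2 cells were transiently transfected with multiple GAL4-UAS reporter units, then dosed with compound for 24 h. Total RNA was reverse-transcribed, reporter cDNA PCR-amplified and fluorescently labelled, and fragments resolved by capillary electrophoresis; induction was compared with DMSO.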

[7] = molecular target: X-box-binding protein 1 (Homo sapiens) (UniProt P17861); assay: ATG_Xbp1_CIS: Attagene CIS-FACTORIAL HepG2 Assay for human X-box Binding Protein 1 (XBP1) (AID 2282972); details: HepG2 XBP1 cis-element reporter, Attagene multiplex; actives raise or lower the signal
Method in brief: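 HepG2 cells transiently transfected with multiple cis-element reporter units report endogenous TF activity; 24 h exposure, then reporter mRNA measured by RT-PCR, 6-FAM labelling, HpaI digestion and capillary electrophoresis. Bidirectional fitting versus DMSO.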

[8] = ATG_M_19_TRANS: Attagene TRANS-FACTORIAL HepG2 Assay for M19 Transcription Factor (Internal Marker) (AID 2282974; active means hit-call score of the fitted dose curve at least 0.9, where 1 is the maximum); details: HepG2 Attagene TRANS-FACTORIAL M19 internal marker reporter
Method in brief: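 Fluorescence of 6-FAM-labelled reporter cDNA fragments, separated by capillary electrophoresis, served as the readout. These derived from HepG2 cells carrying transfected GAL4-UAS reporter units after 24 h dosing, with DMSO as negative control.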

[9] = ATG_GAL4_TRANS: Attagene TRANS-FACTORIAL HepG2 Assay for GAL4 (Internal Marker) (AID 2282976; active means hit-call score of the fitted dose curve at least 0.9, where 1 is the maximum); details: HepG2 Attagene TRANS GAL4 internal marker reporter
Method in brief: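 Fluorescence from capillary electrophoresis of labelled RT-PCR products quantifies reporter mRNA induction after 24 h dosing of HepG2 cells carrying transfected GAL4-UAS reporter transcription units. Vehicle DMSO serves as baseline.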

[10] = molecular target: Nuclear receptor subfamily 1 group I member 3 (Homo sapiens) (UniProt Q14994); assay: ATG_CAR_TRANS: Attagene TRANS-FACTORIAL HepG2 Assay for human Constitutive Androstane Receptor (CAR) (AID 2282969; active means hit-call score of the fitted dose curve at least 0.9, where 1 is the maximum;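 further: activators raise reporter mRNA above DMSO so AC50 marks induction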); details: HepG2 Attagene TRANS-FACTORIAL CAR reporter
Method in brief: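 HepG2 cells transiently transfected with GAL4-UAS reporter units; TRANS format reads activity of exogenous chimeric NR-Gal4 protein. After 24 h dosing, reporter mRNA quantified by RT-PCR, 6-FAM labelling and capillary electrophoresis; gain of signal fitted against DMSO.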

Sequence of Nuclear receptor subfamily 1 group I member 3 (Homo sapiens) (Q14994 whole entry, looked up, the tested form may be a part): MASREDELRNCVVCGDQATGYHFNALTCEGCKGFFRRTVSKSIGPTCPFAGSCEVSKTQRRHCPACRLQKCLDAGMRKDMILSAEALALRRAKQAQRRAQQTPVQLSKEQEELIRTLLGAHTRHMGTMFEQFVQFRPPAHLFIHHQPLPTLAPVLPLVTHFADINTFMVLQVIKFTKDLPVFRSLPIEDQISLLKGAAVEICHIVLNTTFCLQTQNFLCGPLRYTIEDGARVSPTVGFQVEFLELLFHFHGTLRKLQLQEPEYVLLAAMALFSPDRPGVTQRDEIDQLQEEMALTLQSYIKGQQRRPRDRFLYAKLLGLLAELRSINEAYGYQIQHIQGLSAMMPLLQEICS
Sequence of Steroid hormone receptor ERR1 (Homo sapiens) (P11474 whole entry, looked up, the tested form may be a part): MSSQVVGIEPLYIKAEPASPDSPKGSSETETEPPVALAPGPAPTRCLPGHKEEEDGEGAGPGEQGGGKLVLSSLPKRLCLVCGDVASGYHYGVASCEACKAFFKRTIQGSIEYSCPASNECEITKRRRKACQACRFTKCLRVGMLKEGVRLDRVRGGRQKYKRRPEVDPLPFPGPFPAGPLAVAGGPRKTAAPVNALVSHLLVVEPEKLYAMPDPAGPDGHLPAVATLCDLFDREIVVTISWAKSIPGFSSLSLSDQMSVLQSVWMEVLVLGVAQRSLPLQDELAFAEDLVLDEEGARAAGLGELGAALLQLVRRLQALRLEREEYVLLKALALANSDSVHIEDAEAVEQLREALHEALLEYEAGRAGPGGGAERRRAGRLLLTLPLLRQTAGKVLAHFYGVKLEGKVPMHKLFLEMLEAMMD
Sequence of X-box-binding protein 1 (Homo sapiens) (P17861 whole entry, looked up): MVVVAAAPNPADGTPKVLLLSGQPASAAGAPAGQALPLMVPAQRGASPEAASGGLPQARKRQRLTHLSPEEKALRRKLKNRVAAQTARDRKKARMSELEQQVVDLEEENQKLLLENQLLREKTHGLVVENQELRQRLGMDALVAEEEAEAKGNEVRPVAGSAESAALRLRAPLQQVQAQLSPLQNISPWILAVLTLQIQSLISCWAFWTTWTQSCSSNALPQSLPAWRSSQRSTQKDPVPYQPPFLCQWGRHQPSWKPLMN
Sequence of Estrogen receptor (Homo sapiens) (P03372 whole entry, looked up, the tested form may be a part): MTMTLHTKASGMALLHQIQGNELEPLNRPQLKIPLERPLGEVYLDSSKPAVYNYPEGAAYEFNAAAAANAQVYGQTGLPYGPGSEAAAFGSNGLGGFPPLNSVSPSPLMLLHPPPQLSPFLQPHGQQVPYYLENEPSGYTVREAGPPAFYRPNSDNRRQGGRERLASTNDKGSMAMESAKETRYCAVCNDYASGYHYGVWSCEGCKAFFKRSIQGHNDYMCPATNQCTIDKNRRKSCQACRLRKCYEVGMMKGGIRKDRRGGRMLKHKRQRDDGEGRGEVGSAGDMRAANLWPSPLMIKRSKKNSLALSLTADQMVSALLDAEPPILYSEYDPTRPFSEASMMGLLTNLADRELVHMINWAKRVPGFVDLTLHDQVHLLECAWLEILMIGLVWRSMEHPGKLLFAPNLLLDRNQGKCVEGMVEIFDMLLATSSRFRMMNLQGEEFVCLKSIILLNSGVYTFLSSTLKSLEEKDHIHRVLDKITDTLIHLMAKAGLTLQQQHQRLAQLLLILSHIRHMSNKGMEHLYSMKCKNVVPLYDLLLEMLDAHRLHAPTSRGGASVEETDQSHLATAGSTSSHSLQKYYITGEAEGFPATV

Compound | outcome [1] | outcome [2] | outcome [3] | outcome [4] | outcome [5] | outcome [6] | outcome [7] | outcome [8] | outcome [9] | outcome [10] | AC50 [3] | AC50 [4] | AC50 [5]
O=S(=O)(OCC(F)F)C(F)(F)F | inactive | inactive | inactive | inactive | inactive | inactive | inactive | inactive | inactive | – | – | – | –
FC(F)(F)C(F)(F)C(F)(F)C(F)(F)CCI | inactive | inactive | inactive | inactive | – | – | inactive | inactive | inactive | inactive | – | – | –
C1COCCN1 | inactive | inactive | inactive | inactive | – | – | inactive | inactive | inactive | inactive | – | – | –
OCC(F)(F)C(F)(F)C(F)(F)C(F)F | inactive | inactive | inactive | inactive | – | inactive | inactive | inactive | inactive | – | – | – | –
CCO[Si](CCC(F)(F)C(F)(F)C(F)(F)C(F)(F)C(F)(F)C(F)(F)F)(OCC)OCC | inactive | inactive | inactive | inactive | – | inactive | inactive | – | inactive | – | – | – | –
FC1CC(F)(F)C(F)(F)C1(F)F (stereo unspecified) | inactive | inactive | inactive | inactive | – | – | inactive | inactive | inactive | inactive | – | – | –
O=P(O)(O)OCCC(F)(F)C(F)(F)C(F)(F)C(F)(F)C(F)(F)C(F)(F)F | inactive | inactive | – | inactive | – | inactive | inactive | inactive | inactive | inactive | 70.1 µM (active) | – | –
CCc1ccc(C(c2ccc(CC)cc2)C(Cl)Cl)cc1 | inactive | inactive | inactive | – | – | – | inactive | inactive | – | inactive | – | 2.84 µM (active) | –
CC(C)=CCCC(C)CCOC(=O)C(C)C (stereo unspecified) | inactive | inactive | inactive | inactive | – | – | inactive | inactive | inactive | inactive | – | – | –
NC(=O)C(F)(F)C(F)(F)C(F)(F)C(F)(F)F | inactive | inactive | inactive | inactive | – | inactive | inactive | – | inactive | inactive | – | – | –
OC[C@@H](O)[C@@H](O)[C@H](O)[C@@H](O)CO | inactive | inactive | inactive | inactive | – | inactive | inactive | inactive | inactive | – | – | – | 26.2 µM (active)
CCC(=O)OCCc1ccccc1 | inactive | inactive | inactive | inactive | – | – | inactive | inactive | inactive | inactive | – | – | –
O=C(O)C(F)(F)C(F)(F)C(F)(F)C(F)(F)F | inactive | inactive | inactive | inactive | – | inactive | inactive | inactive | inactive | inactive | – | – | –
CCCCCCOC(=O)c1ccccc1O | inactive | inactive | inactive | inactive | – | – | inactive | inactive | – | inactive | – | – | –
Nc1cc(Cl)c(N)c(Cl)c1 | inactive | inactive | inactive | inactive | – | – | inactive | inactive | inactive | inactive | – | – | –
C=CC(F)(F)C(F)(F)C(F)(F)C(F)(F)C(F)(F)C(F)(F)C(F)(F)C(F)(F)F | inactive | inactive | inactive | inactive | – | inactive | inactive | inactive | inactive | – | – | – | –

Compound | outcome [1] | outcome [2] | outcome [3] | outcome [4] | outcome [5] | outcome [6] | outcome [7] | outcome [8] | outcome [9] | outcome [10] | AC50 [3] | AC50 [4] | AC50 [5]
Cc1ccc(S(=O)(=O)NCl)cc1 | inactive | inactive | inactive | – | – | – | inactive | – | inactive | – | – | – | –
CNC(=S)NC | inactive | inactive | inactive | inactive | – | – | inactive | inactive | – | inactive | – | – | –
FC(F)(F)C(F)(F)C(F)(F)N(C(F)(F)C(F)(F)C(F)(F)F)C(F)(F)C(F)(F)C(F)(F)F | inactive | inactive | inactive | inactive | – | inactive | inactive | inactive | inactive | inactive | – | – | –
FC(F)(F)C(F)(F)C(F)(F)C(F)(F)C(F)(F)C(F)(F)C(F)(F)C(F)(F)CCS | inactive | inactive | inactive | inactive | – | inactive | inactive | inactive | inactive | inactive | – | – | –
Nc1ccc(S(=O)(=O)Nc2nccs2)cc1 | inactive | inactive | inactive | inactive | – | inactive | inactive | inactive | inactive | – | – | – | –
O=C(OCCOCCOCCOC(=O)c1ccccc1)c1ccccc1 | inactive | inactive | inactive | inactive | – | – | inactive | inactive | inactive | inactive | – | – | –
CCCCCCCCC(F)(F)C(F)(F)C(F)(F)C(F)(F)C(F)(F)C(F)(F)F | inactive | inactive | inactive | inactive | – | inactive | inactive | inactive | inactive | inactive | – | – | –
O=C(O)C=C(C(F)(F)F)C(F)(F)F | inactive | inactive | inactive | inactive | – | inactive | inactive | – | inactive | inactive | – | – | –
C=C(C)C(=O)OCC(F)(F)C(F)(F)C(F)(F)F | inactive | inactive | inactive | inactive | inactive | inactive | inactive | inactive | inactive | – | – | – | 30.7 µM (active)
CCCCOCCOCCOC(=O)CCCCC(=O)OCCOCCOCCCC | inactive | inactive | inactive | inactive | – | – | inactive | – | inactive | inactive | – | – | –
FC(F)(F)C(F)(F)C(F)(F)C(F)(F)C(F)(F)C(F)(F)C(F)(F)Br | inactive | inactive | inactive | inactive | – | inactive | inactive | inactive | inactive | inactive | – | – | –
CC/C=C\CCOC(C)=O | inactive | inactive | inactive | inactive | – | inactive | inactive | – | inactive | inactive | – | – | –
FC(F)(F)C(F)(F)C(F)(F)C(F)(F)C(F)(F)C(F)(F)C(F)(F)C(F)(F)F | inactive | inactive | inactive | inactive | – | inactive | inactive | inactive | inactive | inactive | – | – | –
Cc1cc(C)cc(O)c1 | inactive | inactive | inactive | inactive | inactive | inactive | inactive | inactive | inactive | – | – | – | –
CN(C)Cc1ccccc1O | inactive | inactive | inactive | inactive | – | – | inactive | inactive | – | inactive | – | – | –
